# Measurements from PubChem BioAssay (NCATS).
# Inconclusive results are not listed. Activity calls are given as the source filed them. The call rests on the fitted dose curve; in most records, active means well fitted inhibition curve with a large enough effect; inconclusive means small, poorly fitted or top-dose-only effect; inactive means flat fitted curve, though single readings scatter.
# Assay: BET inhibitor-based combinations targeting novel dependencies in MECOM-rearranged (r) AML: AML-191 cell line (AID 2202236; further: nearly all actives have a fitted effect of over 35% in size;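 on viability (% of control): plate controls were vehicle wells for no effect and wells without cells for full effect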)
# Conditions: AML-191 viability, CellTiter-Glo luminescence, 48 h; series mostly up to 46 µM; viability (% of control): at the top concentration
# How it was run: (§1)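 AML cell lines seeded at 500 cells/well, treated with 11-point dose curves for 48 h. Viability by CellTiter-Glo luminescence, normalised to DMSO and empty wells; activity expressed as AUC and per-cell-line Z-transformed AUC.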
# Potency means the concentration at half of the fitted maximal effect.
Compound,viability (% of control),Potency
CCCCC(CC)COC(=O)C(C#N)=C(c1ccccc1)c1ccccc1 (centres undefined),105% (inactive),
OC(c1cc(C(F)(F)F)nc2c(C(F)(F)F)cccc12)C1CCCCN1 (centres undefined),,23.5 µM (active)
COc1ccc2cccc(CCNC(C)=O)c2c1,96.9% (inactive),
Nc1cc(C(Cl)=C(Cl)Cl)c(S(N)(=O)=O)cc1S(N)(=O)=O,107% (inactive),
CC(COc1ccccc1)N(CCCl)Cc1ccccc1 (centres undefined),94.3% (inactive),
Cc1cccc(CN2CCN(C(c3ccccc3)c3ccc(Cl)cc3)CC2)c1 (centres undefined),93.3% (inactive),
Nc1ccc(S(N)(=O)=O)cc1,93.8% (inactive),
CC(=O)SCC(Cc1ccccc1)C(=O)NCC(=O)OCc1ccccc1 (centres undefined),105% (inactive),
Cc1nnc(NS(=O)(=O)c2ccc(N)cc2)s1,97.8% (inactive),
CNNCc1ccc(C(=O)NC(C)C)cc1,108% (inactive),

# Assay: BET inhibitor-based combinations targeting novel dependencies in MECOM-rearranged (r) AML: AML-194 cell line (AID 2202237; further: nearly all actives have a fitted effect of over 40% in size;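 on viability (% of control): plate controls were vehicle wells for no effect and wells without cells for full effect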)
# Conditions: AML-194 (MECOM-r AML) viability, CellTiter-Glo, 48 h; series mostly up to 46 µM; viability (% of control): at the top concentration
# How it was run: as §1
Compound,viability (% of control),Potency
COc1cc2c(cc1OC)CC(=O)N(CCCN(C)C[C@H]1Cc3cc(OC)c(OC)cc31)CC2,98.3% (inactive),
COc1c(C)c2c(c(O)c1C/C=C(\C)CCC(=O)O)C(=O)OC2,,1.32 µM (active)
Cc1ccsc1C(=CCCN1CCC[C@@H](C(=O)O)C1)c1sccc1C,100% (inactive),
CC(C)C[C@@H](N)[C@H](O)C(=O)N[C@H](C(=O)N[C@H](C(=O)N[C@@H](CC(=O)O)C(=O)O)C(C)C)C(C)C,107% (inactive),
COc1cc2c(cc1Cc1cccc(Cl)c1F)c(=O)c(C(=O)O)cn2[C@H](CO)C(C)C,,8.33 µM (active)
CC(C)C[C@H](CC(=O)O)C(=O)N[C@@H](Cc1c[nH]c2ccccc12)C(=O)N[C@@H](C)c1ccccc1,,18.6 µM (active)
CC(=O)OC[C@@H]1O[C@@H](n2ccc(=O)[nH]c2=O)[C@H](OC(C)=O)[C@H]1OC(C)=O,105% (inactive),
O=C(c1ccc(F)cc1)N1CCC[C@H](c2nc(-c3ccc(F)cc3)no2)C1,93.8% (inactive),
C[C@H](NC(=O)Cc1cc(F)cc(F)c1)C(=O)N[C@H](C(=O)OC(C)(C)C)c1ccccc1,100% (inactive),
CCOc1ccccc1N=Nc1c(C)[nH]n(-c2nc(-c3ccccc3)cs2)c1=O,104% (inactive),
O=C(O)C1=CC(O)C(O)[C@H](O)C1 (some centres undefined),110% (inactive),
CCCCC(CC)COC(=O)C(C#N)=C(c1ccccc1)c1ccccc1 (centres undefined),115% (inactive),
COc1cc(S(C)(=O)=O)ccc1Nc1nc2ccc(-c3ccc(NC(=O)[C@H](C)c4ccc(F)cc4)cc3)cn2n1,,1.32 µM (active)
OC(c1cc(C(F)(F)F)nc2c(C(F)(F)F)cccc12)C1CCCCN1 (centres undefined),,20.9 µM (active)
COc1ccc2cccc(CCNC(C)=O)c2c1,100% (inactive),
Cc1cnc(C(=O)O)c[n+]1[O-],114% (inactive),
Nc1cc(C(Cl)=C(Cl)Cl)c(S(N)(=O)=O)cc1S(N)(=O)=O,112% (inactive),
CC(COc1ccccc1)N(CCCl)Cc1ccccc1 (centres undefined),98.3% (inactive),
Cc1cccc(CN2CCN(C(c3ccccc3)c3ccc(Cl)cc3)CC2)c1 (centres undefined),101% (inactive),
Nc1ccc(S(N)(=O)=O)cc1,114% (inactive),
CC(=O)SCC(Cc1ccccc1)C(=O)NCC(=O)OCc1ccccc1 (centres undefined),92.4% (inactive),
CC[C@@H]([C@H](C)O)n1ncn(-c2ccc(N3CCN(c4ccc(OCC5CO[C@@](Cn6cncn6)(c6ccc(F)cc6F)C5)cc4)CC3)cc2)c1=O (some centres undefined),,4.17 µM (active)
Cc1nnc(NS(=O)(=O)c2ccc(N)cc2)s1,98.4% (inactive),
Nc1nc(OCc2cc(Br)cs2)c2[nH]cnc2n1,99.9% (inactive),
